The supplement of paper PMC6555819

Test system: PPARg:RXRa DBDmut IVT, anti-RXR (DBD mutation: RXRa K156A/R161A, NR concentration 270 nM, RXRa partner concentration 90 nM)
Experiment: PBM binding z-score (relative to random genomic background probes); higher = stronger binding; sequences stand for … in GC…GCGATTGACAGCGTAGAATGAAGG
How it was run: (§1)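 Custom Agilent 4×180K protein-binding microarrays carried double-stranded probes, each with a 34-nt variable region. These regions held direct-repeat seeds, single-nucleotide variants, half-site ablations and random human genomic background sequences. Ligand-free nuclear receptor dimers were incubated on the arrays for 1 h, antibodies against each partner (one per run) detected binding, and scanned fluorescence was regression-normalized. Binding z-scores take the random background probes as reference.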

Sequence | PBM binding z-score
CCTACTGGGTCATCAGGTCATTGATATCAACGTT | 6.76
TAGACTAGGTCATGGGCCAGTATACCACGCGAAC | 5.98
TCTTGTAAATCAAGCAGGTTAAGAAAGCCTGAGT | 1.54
TCATATAGCTAATACAGGTGAAAGTCGGCATCTA | 1.68
GTAGACAGGTGAAACGCAGGTAACTCAGGGTGGC | 1.08
CAGCCTAGGTCAGGGCCAGTATCGGAGGAACGTT | 1.72
ATCTCTAGGTAAGACTCTGTTCAGTGAAGAACGC | 2.14
TCGAGTAGGTTAGGTGCATTCAGAATGGCGTCGA | 1.94
TCATCTAGGTAAATGCTAGGTGAAAGTCCGATCT | 3.81
CCGAGTAGGTTATGCGGCATTCAGGCAACGGTGA | 2.82
TCTTGTAGATCAACAGGATGTTAAGAAAGATCGA | 1.7
TCGAGTAGGTCAGTCGGGGCATTCAGCCAACATA | 4.8
CCTACTGGGCCAAAAAGGTTATTGATGCCGATAA | 3.45
CGTCCAAGGTCACAGGTCAGTGAAGAGATGACGG | 4
TCATATAGGTAGAAGGTGAAAGTCGGTGTGGTAA | 3.5
ATCGAAAGGTCGAGGTAAGTATAGAGAAAGGGAA | 0.0665
CGTCCAAGGTCAGCAGGTCAGTGAGAGCGACGTG | 2.88
TCATATAGGGAAAAGGTGAAAGTCGGTGTGGTAA | 3.91
ACTATTAGTTGACTTAGGGCAACCAATACGACGC | 0.203
ACTAGCAGGCCAAGCGTCACTCAAGATTAGTCCG | 1.13

Sequence | PBM binding z-score
AATACAGGGTCATCGTAGGCCTGAGTACGCACAG | 2.91
ACTATTAGTTGACTTATGGCAACCGATACGACGC | 0.0133
TTACCAAGGTGAGCTGAGGTCGTTGGTCCAACTC | 1.42
CCTACTGGGCCATTCAGAGTTCATTGATCATATG | 4.56
TCTTGTAGATCAACAGGAGGTTAAGAAAGATCGA | 1.3
AGAATGAGGTTATACGTAGAGCAGGGAAGAAAGT | 3.85
ACTAGTTGGTCAGCTGAGTTCACACACAATTCGG | 1.2
CAGCCTAGGTCAGGCCCAGTATAGGAGGAACGTT | 0.76
CGTCCAAGGTCATAGGAGGTCAGTGCAGACAGAT | 3.55
GTACCAAGGTCAATAGGTCGTTGATGAGTAGGCG | 2.92
ATCTCTAGTTAAGACTCAGTTCAGTGAAGAACGC | 0.356
CCTAGCAGGCCAATCTGGGTAACTCAAGGCTTGA | 2.34
GCTAGTTGGTCAGTAAAAGGCCACACACCGGTCG | -0.0753
CCTAGTTGGTCAGGAGGTCACACACCGGATATGA | 1.79
CCTCGGAGGACAACTGGAGGTCAGAGCTGCCAGA | 0.198
ATATGTAGGTTAGCTGGGATCATTCAGACTAGGC | 6.87
AGTCAAAGTGCAGGACGAGGTAACGTAAAGCACG | -0.506
GCAGACAGGTGAAACGCAGGTAGCTCAGGGTGGC | 1.07
AGCGAAAGGTCGACGAGGTGAGTATACACCGTTT | 0.519
TACCCTAGGTCAGATCGGGCCAGTATACGCTATA | 0.709

Test system: PPARg:RXRa IVT, anti-PPARg (NR concentration 270 nM, RXRa partner concentration 90 nM)
Experiment: as above
How it was run: as §1

Sequence | PBM binding z-score
CCTACTGGGTCATCAGGTCATTGATATCAACGTT | 7.36
TAGACTAGGTCATGGGCCAGTATACCACGCGAAC | 6.8
TCTTGTAAATCAAGCAGGTTAAGAAAGCCTGAGT | -0.000502
TCATATAGCTAATACAGGTGAAAGTCGGCATCTA | 0.828
GTAGACAGGTGAAACGCAGGTAACTCAGGGTGGC | 0.827
CAGCCTAGGTCAGGGCCAGTATCGGAGGAACGTT | 1.55
ATCTCTAGGTAAGACTCTGTTCAGTGAAGAACGC | 1.19
TCGAGTAGGTTAGGTGCATTCAGAATGGCGTCGA | 1.03
TCATCTAGGTAAATGCTAGGTGAAAGTCCGATCT | 3.11
CCGAGTAGGTTATGCGGCATTCAGGCAACGGTGA | 2.03
TCTTGTAGATCAACAGGATGTTAAGAAAGATCGA | 0.652
TCGAGTAGGTCAGTCGGGGCATTCAGCCAACATA | 4.74
CCTACTGGGCCAAAAAGGTTATTGATGCCGATAA | 2.94
CGTCCAAGGTCACAGGTCAGTGAAGAGATGACGG | 5.24
TCATATAGGTAGAAGGTGAAAGTCGGTGTGGTAA | 2.69
ATCGAAAGGTCGAGGTAAGTATAGAGAAAGGGAA | 1.66
CGTCCAAGGTCAGCAGGTCAGTGAGAGCGACGTG | 3.81
TCATATAGGGAAAAGGTGAAAGTCGGTGTGGTAA | 3.56
ACTATTAGTTGACTTAGGGCAACCAATACGACGC | 0.66
ACTAGCAGGCCAAGCGTCACTCAAGATTAGTCCG | 0.488

Sequence | PBM binding z-score
AATACAGGGTCATCGTAGGCCTGAGTACGCACAG | 4.07
ACTATTAGTTGACTTATGGCAACCGATACGACGC | 0.165
TTACCAAGGTGAGCTGAGGTCGTTGGTCCAACTC | 1.75
CCTACTGGGCCATTCAGAGTTCATTGATCATATG | 3.73
TCTTGTAGATCAACAGGAGGTTAAGAAAGATCGA | 0.568
AGAATGAGGTTATACGTAGAGCAGGGAAGAAAGT | 2.15
ACTAGTTGGTCAGCTGAGTTCACACACAATTCGG | 1.32
CAGCCTAGGTCAGGCCCAGTATAGGAGGAACGTT | 1.39
CGTCCAAGGTCATAGGAGGTCAGTGCAGACAGAT | 4.57
GTACCAAGGTCAATAGGTCGTTGATGAGTAGGCG | 4.42
ATCTCTAGTTAAGACTCAGTTCAGTGAAGAACGC | 0.194
CCTAGCAGGCCAATCTGGGTAACTCAAGGCTTGA | 2.01
GCTAGTTGGTCAGTAAAAGGCCACACACCGGTCG | 0.216
CCTAGTTGGTCAGGAGGTCACACACCGGATATGA | 3.68
CCTCGGAGGACAACTGGAGGTCAGAGCTGCCAGA | 0.595
ATATGTAGGTTAGCTGGGATCATTCAGACTAGGC | 5.92
AGTCAAAGTGCAGGACGAGGTAACGTAAAGCACG | 0.274
GCAGACAGGTGAAACGCAGGTAGCTCAGGGTGGC | 0.347
AGCGAAAGGTCGACGAGGTGAGTATACACCGTTT | 1.89
TACCCTAGGTCAGATCGGGCCAGTATACGCTATA | 2.17
